Test results: PubChem BioAssay (EPA / NIEHS)
Results filed as inconclusive are left out. Calls of active or inactive are those of the source. The calls were made as follows, unless noted: active = hit-call score of the fitted dose curve at least 0.9, where 1 is the maximum; inactive = score below 0.9.

Legend:
[1] = CCTE_Mundy_HCI_Cortical_Synap_Neur_Matur_NeuriteLength: CCTE's Synaptogenesis and Neurite Maturation Assay in rat cortical cells for Neurite Length, Mundy Lab (AID 2284214)
In short: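 Rat primary cortical cells were plated, treated with AraC at DIV 5 to arrest glial growth, then chemical-dosed with media change at DIV 7 through DIV 12. Fixed cells stained for MAP2, synaptophysin and Hoechst; neurite length quantified by high-content imaging.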

[2] = CCTE_Mundy_HCI_Cortical_Synap_Neur_Matur_NeuriteSpotCountPerNeuron: CCTE's Synaptogenesis and Neurite Maturation Assay in rat cortical cells for Neurite Spot Count per Neuron Count, Mundy Lab (AID 2284215)
In short: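 Rat primary cortical cells received AraC at DIV 5, then chemicals with a media change at DIV 7, and were fixed at DIV 12. Synaptophysin puncta on MAP2-stained neurites per neuron were counted by high-content imaging, fitted relative to DMSO.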

[3] = CCTE_Mundy_HCI_Cortical_Synap_Neur_Matur_SynapseCount: CCTE's Synaptogenesis and Neurite Maturation Assay in rat cortical cells for Synapse Count, Mundy Lab (AID 2284218)
In short: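 Rat primary cortical cells in 96-well plates received AraC at DIV 5 and were dosed with chemicals at DIV 7 with media change, through DIV 12 (288.33 h). Synapses per neuron counted by high-content imaging of MAP2/synaptophysin/Hoechst staining, versus DMSO baseline.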

[4] = CCTE_Mundy_HCI_Cortical_Synap_Neur_Matur_NeuriteCount: CCTE's Synaptogenesis and Neurite Maturation Assay in rat cortical cells for Neurite Count, Mundy Lab (AID 2284222);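 also: exposure from day 7 to day 12 in vitro with readout at day 12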
In short: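 Rat cortical neurons, 96-well; AraC DIV 5; chemical + media change DIV 7; end DIV 12. Fix PFA/Hoechst, anti-MAP2 + anti-synaptophysin IF. HCI neurite count vs DMSO baseline.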

[5] = CCTE_Mundy_HCI_Cortical_Synap_Neur_Matur_CellBodySpotCount: CCTE's Synaptogenesis and Neurite Maturation Assay in rat cortical cells for Cell Body Spot Count, Mundy Lab (AID 2284223)
In short: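 Rat primary cortical cultures received AraC at DIV 5 to arrest glia, were dosed with chemical at DIV 7 with media change, and were fixed at DIV 12 (288.33 h). Synaptophysin puncta on MAP2-positive cell bodies per neuron were counted by high-content imaging versus DMSO.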

[6] = CCTE_Mundy_HCI_hNP1_Pro_ResponderAvgInten: CCTE's Proliferation Assay in human neuroprogenitor cells, Mundy Lab (AID 2284224; active = hit-call score of the fitted dose curve at least 0.9, where 1 is the maximum;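 also: human neural progenitor cells hNP1 derived from WA09 embryonic stem cells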)
In short: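 Proliferation read as average intensity of BrdU-positive cells, imaged at 26.25 h post-dosing: chemical exposure started after 40–44 h culture, BrdU during final 4 h, paraformaldehyde fixation. Positive-direction fit relative to DMSO.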

[7] = UKN2_HCS_IMR90_cell_viability: Viability Assessment in the University of Konstanz (UKN) Leist Lab Neural Crest Cell Migration Assay in human induced IMR90 Pluripotent Stem Cells (UKN2) (AID 2284233);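 also: viability of neural crest cells differentiated from IMR90 iPSC measured by calcein-AM fluorescence imaging; cells exposed to compound for 24 h after a 24 h migration phase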
In short: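 Neural crest cells derived from IMR90 iPSC migrate into a stopper-free zone for 24 h in EGF/FGF medium, then are exposed to compound for 24 h. Viability assessed by calcein-AM and Hoechst staining with high-content imaging, fitted bidirectionally versus DMSO.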

[8] = CCTE_Mundy_HCI_Cortical_NOG_NeuronCount: CCTE's Neurite Outgrowth Assay in rat cortical cells for Neuron Count, Mundy Lab (AID 2284236; active = hit-call score of the fitted dose curve at least 0.9, where 1 is the maximum;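 also: neurons counted by imaging betaIII-tubulin and Hoechst stained cortical cells; cells exposed to compound for about 48 hours before fixation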)
In short: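 Read-out: neuron number by high-content imaging of betaIII-tubulin (Alexa Fluor-488) and Hoechst-labelled rat primary cortical cells.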

[9] = CCTE_Mundy_HCI_Cortical_NOG_BPCount: CCTE's Neurite Outgrowth Assay in rat cortical cells for Branch Point Count, Mundy Lab (AID 2284237)
In short: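 Measured 50.33 h after dosing, this morphology endpoint uses rat primary cortical cultures labelled for betaIII-tubulin. Branch points are quantified by high-content imaging, with DMSO as negative control and baseline.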

[10] = CCTE_Mundy_HCI_hNP1_Casp3_7: CCTE's Caspase-Glo 3/7 Assay in human neuroprogenitor cells for Apoptosis, Mundy Lab (AID 2284240)
In short: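 Luminescent caspase-3/7 readout, 26.5 h post-dose, in human neural progenitor cells from WA09 embryonic stem cells. Cells grew 40–44 h at 37 °C, 5% CO2 before chemical addition. Activity analysed as signal increase over DMSO baseline.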

[11] = CCTE_Mundy_HCI_hNP1_CellTiter: CCTE's Cell Titer-Glo 2 Assay in human neuroprogenitor cells for Viability, Mundy Lab (AID 2284241; active = hit-call score of the fitted dose curve at least 0.9, where 1 is the maximum)
In short: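 Viability read as luminescent ATP content (CellTiter-Glo, 30 min room temperature) twenty-four hours after dosing, relative to DMSO. Cells: WA09-derived hNP1 neuroprogenitors on poly-L-ornithine/laminin, plated 40 to 44 hours before chemical.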

[12] = IUF_NPC2c_oligodendrocyte_migration_120hr: Leibniz Research Institute for Environmental Medicine (IUF) 120-hour Neural Progenitor Cell Migration Assay for Oligodendrocyte Migration (NPC2c) (AID 2284297);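 also: O4-positive oligodendrocyte migration distance divided by radial glia migration distance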
In short: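 Human fetal cortex-derived neural progenitor spheres (0.3 mm) were plated on poly-D-lysine/laminin in N2 differentiation medium and exposed to 7 concentrations for 120 h, with half-medium renewal at day 3. Oligodendrocyte migration distance was normalized to radial glia migration, relative to DMSO.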

[13] = IUF_NPC2a_radial_glia_migration_120hr: Leibniz Research Institute for Environmental Medicine (IUF) 120-hour Neural Progenitor Cell Migration Assay for Radial Glia Migration (NPC2a) (AID 2284298)
In short: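 Single 0.3 mm primary human fetal-cortex (GW 16-19) NPC spheres were plated on poly-D-lysine/laminin in N2 differentiation medium and exposed from day 0 for 120 h, half-medium refreshed day 3. Migration distance came from Hoechst nuclei-density imaging, relative to DMSO.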

[14] = IUF_NPC2a_radial_glia_migration_72hr: Leibniz Research Institute for Environmental Medicine (IUF) 72-hour Neural Progenitor Cell Migration Assay for Radial Glia Migration (NPC2a) (AID 2284299)
In short: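 Human fetal cortex (GW 16-19) neural progenitor spheres, 0.3 mm, plated on poly-D-lysine/laminin in N2 differentiation medium with compound from day 0. Radial glia migration distance (um, sphere core edge to migration edge) measured manually in four directions on 72 h brightfield images; well mean used.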

[15] = IUF_NPC2b_neuronal_migration_120hr: Leibniz Research Institute for Environmental Medicine (IUF) 120-hour Neural Progenitor Cell Migration Assay for Neuron Migration (NPC2b) (AID 2284300)
In short: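 Primary human fetal cortex neural progenitor spheres (0.3 mm) plated on poly-D-lysine/laminin in N2 differentiation medium, exposed 120 h with half-medium refresh at day 3. TUBB3-stained neuron distance from sphere core, normalized to radial glia migration, versus DMSO.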

[16] = IUF_NPC3_neuronal_differentiation_120hr: Leibniz Research Institute for Environmental Medicine (IUF) 120-hour Neuronal Differentiation Assay (NPC3) (AID 2284301)
In short: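 Human fetal (GW 16-19) neural progenitor spheres (0.3 mm) plated on poly-D-lysine/laminin in N2 differentiation medium, exposed 120 h at 37C with half-medium renewal day 3; 7 concentrations. TUBB3+ cells as % of Hoechst nuclei, CNN-identified; DMSO baseline.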

[17] = IUF_NPC4_neurite_area_120hr: Leibniz Research Institute for Environmental Medicine (IUF) 120-hour Neuronal Morphology Assay for Neurite Area (NPC4) (AID 2284305; active = hit-call score of the fitted dose curve at least 0.9, where 1 is the maximum)
In short: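 Human fetal neural progenitor spheres (0.3 mm) plated on poly-D-lysine/laminin in N2 differentiation medium, exposed 120 h (7 concentrations, DMSO ≤0.1%, half-medium refresh day 3). Fixed, TUBB3 immunostained; mean neurite area per neuron by Omnisphero skeletonization.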

[18] = IUF_NPC2-5_cytotoxicity_72hr: Cytotoxicity Assessment at 72 hours in the Leibniz Research Institute for Environmental Medicine (IUF) Neural Progenitor Cell Migration and Differentiation Assay for Cytotoxicity (NPC2-5) (AID 2284306; active = hit-call score of the fitted dose curve at least 0.9, where 1 is the maximum;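 also: LDH release into supernatant measured by resorufin fluorescence marking membrane damage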)
In short: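 Human fetal primary neural progenitor spheres (0.3 mm) plated on poly-D-lysine/laminin in N2 differentiation medium, exposed from day 0 at 37C. LDH-dependent resazurin-to-resorufin fluorescence in supernatant at 72 h; 7 concentrations, DMSO at most 0.1%.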

[19] = IUF_NPC2-5_cell_number_120hr: Cell Number Assessment at 120 hours in the Leibniz Research Institute for Environmental Medicine (IUF) Neural Progenitor Cell Migration and Differentiation Assay (NPC2-5) (AID 2284308);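 also: count of Hoechst-stained nuclei in migration zone around plated human neural progenitor spheres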
In short: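 Primary human fetal neural progenitor spheres (GW 16-19, 0.3 mm) plated on poly-D-lysine/laminin in N2 differentiation medium, exposed from day 0 for 120 h with half-medium refresh at day 3; Hoechst-positive nuclei counted in migration area versus DMSO control.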

[20] = IUF_NPC2-5_viability_120hr: Viability Assessment at 120 hours in the Leibniz Research Institute for Environmental Medicine (IUF) Neural Progenitor Cell Migration and Differentiation Assay (NPC2-5) (AID 2284312)
In short: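 Human fetal neural progenitor spheres (0.3 mm) plated on poly-D-lysine/laminin in N2 differentiation medium, exposed 120 h with half-medium refresh at day 3. Viability by alamar blue resazurin fluorescence; 7 concentrations, DMSO max 0.1%.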

[21] = CCTE_Mundy_HCI_iCellGluta_NOG_NeuriteLength: CCTE's Neurite Outgrowth Assay in iCellGluta cells for Neurite Length, Mundy Lab (AID 2284318; active = hit-call score of the fitted dose curve at least 0.9, where 1 is the maximum)
In short: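 Automated high-content imaging of betaIII-tubulin (Alexa Fluor-488) and Hoechst-stained cells gave neurite length, normalized to the DMSO baseline.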

[22] = IUF_NPC1_cytotoxicity_72hr: Cytotoxicity Assessment at 72 hours in the Leibniz Research Institute for Environmental Medicine (IUF) Neural Progenitor Cell Proliferation Assay (NPC1) (AID 2284332; active = hit-call score of the fitted dose curve at least 0.9, where 1 is the maximum;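 also: rising LDH signal means more cytotoxicity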)
In short: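 Single human fetal cortex neural progenitor spheres (GW 16-19, 0.25-0.35 mm) in EGF/FGF proliferation medium were exposed to compound for 72 h at 37C without renewal. Medium LDH release was read as resorufin fluorescence and fitted as gain-of-signal.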

Measured: outcome

CC(C)c1nn(C(=O)NC(C)(C)C)c(=O)n1N
inactive: all assays above
